Assay results as given in paper PMC5540273 (PLoS ONE, 2017).

Assays:
Conditions in all cases: concentration: 1 μM, replicates: in singlicate; n = 1
ABL2 = system: ABL2
ACVR1B = system: ACVR1B
ACVR1 = system: ACVR1
ACVR2A = system: ACVR2A
ACVR2B = system: ACVR2B
ACVRL1 = system: ACVRL1
ADCK3 = system: T1, ADCK3
T1 construct: gene CABC1

ADCK4 = system: ADCK4
AKT1 = system: AKT1
AKT2 = system: AKT2
AKT3 = system: AKT3
ALK = system: ALK
AMPK-alpha1 = system: T2, AMPK-alpha1
T2 construct: gene PRKAA1

AMPK-alpha2 = system: T3, AMPK-alpha2
T3 construct: gene PRKAA2

ANKK1 = system: ANKK1
ARK5 = system: T4, ARK5
T4 construct: gene NUAK1

ASK1 = system: T5, ASK1
T5 construct: gene MAP3K5

ASK2 = system: T6, ASK2
T6 construct: gene MAP3K6

AURKA = system: AURKA
AURKB = system: AURKB
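Note: KINOMEscan kinase panel screen.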

Structure (SMILES) | %Inh (ABL2) [%] | %Inh (ACVR1B) [%] | %Inh (ACVR1) [%] | %Inh (ACVR2A) [%] | %Inh (ACVR2B) [%] | %Inh (ACVRL1) [%] | %Inh (ADCK3) [%] | %Inh (ADCK4) [%] | %Inh (AKT1) [%] | %Inh (AKT2) [%] | %Inh (AKT3) [%] | %Inh (ALK) [%] | %Inh (AMPK-alpha1) [%] | %Inh (AMPK-alpha2) [%] | %Inh (ANKK1) [%] | %Inh (ARK5) [%] | %Inh (ASK1) [%] | %Inh (ASK2) [%] | %Inh (AURKA) [%] | %Inh (AURKB) [%]
Cc1cccc(-c2nc(Nc3ccc4[nH]nnc4c3)c3ccccc3n2)n1 [GW867587] | 0 | 0 | 0 | 0 | 0 | 0 | 0 | 8 | 5 | 0 | 0 | 2 | 0 | 0 | 0 | 0 | 0 | 0 | 0 | 0
Nc1nccc2scc(-c3ccc4c(c3)CCN4C(=O)Cc3cc(F)ccc3F)c12 [GSK2587663] | 18 | 0 | 0 | 0 | 0 | 0 | 24 | 35 | 0 | 17 | 0 | 8 | 0 | 11 | 1 | 0 | 6 | 13 | 0 | 8
FC(F)(F)c1cc(Nc2nccc(-c3c(-c4ccc(Cl)cc4)nn4ncccc34)n2)ccc1Cl [GW829351] | 0 | 0 | 0 | 0 | 12 | 0 | 0 | 27 | 0 | 0 | 0 | 8 | 0 | 0 | 0 | 0 | 0 | 0 | 5 | 0
CN1CCC(n2cnc(-c3ccc(F)cc3)c2-c2ccnc(NC3CCNCC3)n2)CC1 [SB-229482] | 0 | 0 | 0 | 0 | 0 | 7 | 9 | 5 | 0 | 0 | 32 | 22 | 0 | 12 | 0 | 0 | 0 | 0 | 34 | 40
Cl.Cl.c1ccc(-c2cc3ccncc3cc2OC2CCNCC2)cc1 [GSK1122999] | 8 | 0 | 22 | 0 | 0 | 0 | 22 | 42 | 0 | 0 | 0 | 23 | 16 | 22 | 0 | 13 | 0 | 4 | 17 | 10
COc1cc2c(Nc3cccc(NC(=O)c4ccccc4)c3)ncnc2cc1OCCCN1CCOCC1 [GSK223810] | 21 | 7 | 5 | 0 | 0 | 0 | 30 | 12 | 0 | 19 | 0 | 21 | 18 | 12 | 16 | 0 | 0 | 3 | 25 | 23
O=c1cc(N2CCOCC2)nc2n(Cc3cccc(Cl)c3)ccn12 [GSK2296823] | 12 | 0 | 0 | 0 | 0 | 0 | 24 | 0 | 0 | 3 | 0 | 32 | 0 | 0 | 22 | 14 | 0 | 0 | 0 | 3
Clc1ccc(-c2cc(-c3c[nH]nc3-c3ccccn3)ccn2)cc1 [GW681251] | 15 | 44 | 12 | 33 | 52 | 0 | 13 | 4 | 27 | 0 | 0 | 19 | 2 | 0 | 0 | 4 | 0 | 0 | 4 | 8
Cl.Cn1ccc(-c2cccc(Nc3ccnc4cc(-c5nccs5)ccc34)c2)n1 [GW525701] | 10 | 0 | 3 | 0 | 0 | 0 | 6 | 55 | 0 | 7 | 0 | 28 | 0 | 14 | 8 | 0 | 9 | 0 | 0 | 28
COc1ccc(-c2oc3ncnc(N)c3c2-c2ccc(OC)cc2)cc1 [SB-589132] | 20 | 0 | 21 | 0 | 0 | 12 | 12 | 55 | 0 | 0 | 0 | 32 | 0 | 10 | 0 | 13 | 11 | 7 | 0 | 30
